High-throughput results: PubChem BioAssay, several laboratories
Only some compounds are listed: those with a hit (about 6.9% of all), similar ones and a draw of the others.
SKKanGAS inh – inhibitors of SKKanGAS S. pyogenes growth in kanamycin (SK-promoter or general growth effect); 300,000 compounds, 1.3% hits; BacTiter-Glo, 6 h; AID 1662; inhibition, % at 7.5 µM;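 active = mean replicate score, as percent of positive control median, at least 50; inconclusive = mean below 50 but one replicate at or above 50; inactive = mean and every replicate below 50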;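 note: strain carries kanamycin resistance gene driven by streptokinase promoter and grows in 40 µg/ml kanamycin; loss of luminescence reflects streptokinase promoter inhibition or plain growth inhibition; 0% = median of DMSO wells and 100% = positive control at its reference dose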
CSC inhib – blocks cancer stem cells; cancer stem cell-like cells viability, luminescence; inhibition, % at 7.5 µM; 300,000 compounds, 1.1% hits; AID 2717; in the data active = inhibition above about 75%; inconclusive = no clear call, values can overlap the other calls; tested in HMLE shEcad cells
Beta apoptosis – beta cell apoptosis inhibition; INS-1E cytokine-induced death, ATP luminescence, 48 h; percent of positive-control rescue, neutral wells zero; protection from apoptosis, % (test concentration not listed); 300,000 compounds, 0.8% hits; AID 435005;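 active = Every replicate reaches about 75%, or at least half do and their mean reaches it too, limit read from the data; inconclusive = At least half of replicates reach the limit but their mean does not; inactive = Under half of replicates reach the limit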;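 note: 0% = cytokine-treated negative control wells and 100% = positive control rescue; higher means more ATP so stronger rescue from cytokine killing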
MPTP block – inhibitors of mitochondrial permeability transition pore | isolated mouse mitochondria, Ca2+ swelling absorbance, 30 min | inhibition, % at 10 µM | 360,000 compounds, 1.4% hits | AID 602449;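 active = inhibition of 50% or more, scaled per plate between neutral and stimulator controls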;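 note: 0% = DMSO wells given calcium and 100% = 1 mM EGTA wells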
Mdm2 MdmX PPI – human Mdm2/MdmX binding inhibition; O15151+Q00987; SaOS-2 split-luciferase Mdm2/MdmX complementation, luminescence; inhibition, % at 8 µM; 330,000 compounds, 3% hits; AID 485346;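 active = inhibition of at least 50% at 8 µM in the primary screen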
Target sequence (O15151 whole entry, looked up): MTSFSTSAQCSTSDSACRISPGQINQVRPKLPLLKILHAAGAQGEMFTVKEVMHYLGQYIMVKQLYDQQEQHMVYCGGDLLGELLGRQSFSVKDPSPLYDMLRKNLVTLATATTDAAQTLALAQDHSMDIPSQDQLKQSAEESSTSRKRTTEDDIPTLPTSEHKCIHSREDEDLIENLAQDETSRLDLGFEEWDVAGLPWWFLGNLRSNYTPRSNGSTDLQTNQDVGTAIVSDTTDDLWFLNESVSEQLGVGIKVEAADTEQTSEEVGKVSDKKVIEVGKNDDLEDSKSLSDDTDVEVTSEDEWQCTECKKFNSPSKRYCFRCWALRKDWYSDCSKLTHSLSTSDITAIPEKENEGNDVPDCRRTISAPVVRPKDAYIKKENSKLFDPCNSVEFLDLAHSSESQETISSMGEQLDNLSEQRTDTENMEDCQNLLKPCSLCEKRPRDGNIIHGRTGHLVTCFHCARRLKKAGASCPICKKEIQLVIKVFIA
Target sequence (Q00987 whole entry, looked up): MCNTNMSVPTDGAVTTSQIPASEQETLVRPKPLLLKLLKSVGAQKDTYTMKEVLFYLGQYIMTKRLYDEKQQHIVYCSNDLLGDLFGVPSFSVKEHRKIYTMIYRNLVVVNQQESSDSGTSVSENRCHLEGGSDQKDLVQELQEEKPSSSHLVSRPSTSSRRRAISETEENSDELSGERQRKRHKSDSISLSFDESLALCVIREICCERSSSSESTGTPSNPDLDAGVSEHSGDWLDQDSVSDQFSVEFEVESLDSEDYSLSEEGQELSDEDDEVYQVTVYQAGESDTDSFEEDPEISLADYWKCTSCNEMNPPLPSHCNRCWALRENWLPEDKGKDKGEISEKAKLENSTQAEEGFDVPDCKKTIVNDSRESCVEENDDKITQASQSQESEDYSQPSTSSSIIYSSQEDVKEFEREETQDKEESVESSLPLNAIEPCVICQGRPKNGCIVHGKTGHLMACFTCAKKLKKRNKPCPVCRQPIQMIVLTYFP
NR3A LBD binder – NR3A (human) ligand-binding domain modulation | AID 1259313 | 340,000 compounds, 2.5% hits | NR3A LBD differential scanning fluorimetry, Tm shift; 0% = protein alone, 100% = glycine-bound protein | Tm shift relative to glycine control, % at 25 µM;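 active = melting temperature shift of at least 10% of the positive control shift, at one fixed dose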
The depositor's hits bear a star; ? = inconclusive; nt = not tested or not shown.

SMILES | SKKanGAS inh | CSC inhib | Beta apoptosis | MPTP block | Mdm2 MdmX PPI | NR3A LBD binder
CC(NS(=O)(=O)c1cccc(Cl)c1)C(=O)Nc1ccc(-c2nc3ccccc3s2)cc1 (configuration not stated) | 4 | 8 | 11 | 4 | -6 | 30*
CC1=NN(c2nc(-c3ccccc3)cs2)C(=O)C1 | 66* | nt | 2 | -5 | -10 | 1
C=CCSc1nnc(NC(=O)c2nc(SCC)ncc2Cl)s1 | 12 | 10 | 6 | -1 | 9 | 5
O=C(CNS(=O)(=O)c1ccc(Cl)cc1)NC1CCCCC1 | nt | nt | -2 | 2 | 25 | 3
Cc1ccc(S(=O)(=O)/N=C2\C(=O)c3ccccc3C([O-])=C2n2cc[n+](CCC(C)C)c2)cc1 | 30 | 16 | 90* | -1 | 21 | -1
CC1(C)N=C(N)N=C(N)N1CCCCc1ccccc1 | nt | nt | nt | -2 | nt | 2
CCCC1=NN2C(=N)/C(=C\c3cc(C)n(-c4cc(C)cc(C)c4)c3C)C(=O)N=C2S1 | 72* | -3 | -1 | 12 | 21 | 12*
CCCCc1nc(N2CCOCC2)c(C#N)c2c1COC(C)(C)C2 | -8 | -4 | -8 | -2 | 5 | 15*
O=C(COC(=O)CNC(=O)C1CCCCC1)Nc1ccccc1Cl | nt | -12 | 3 | 0 | -7 | 0
CC(=O)Nc1ccc(NC(=O)c2ccc(NS(=O)(=O)c3cccc4cccnc34)cc2)cc1 | -1 | 0 | -2 | 0 | -6 | 19*
Cc1ccc2nc(NC(=O)c3ccc4c(c3)OCO4)sc2c1 | 1 | nt | nt | 1 | -119 | 3
CCn1c2ccccc2c2cc(NC(=O)CN(C)CC(=O)Nc3ccc(N4CCOCC4)cc3)ccc21 | -4 | 80* | 2 | -1 | -23 | 0
COc1ccccc1C(=O)Nc1ccc(C(=O)Nc2ccccc2C(=O)O)cc1 | 50* | -4 | -1 | 1 | 33 | 6
CC(C)(C)c1ccc(NC(=O)c2cc(C3CCCN(S(=O)(=O)c4cccc5cccnc45)C3)on2)cc1 (configuration not stated) | nt | nt | nt | 2 | nt | nt
O=C(Nc1nc(-c2ccc(S(=O)(=O)N3CCOCC3)cc2)cs1)c1ccccc1 | -12 | 28 | 6 | -2 | 15 | -3
Cc1cccc(C)c1NC(=O)CC(NCCc1ccccc1)C(=O)O (configuration not stated) | 2 | 4 | -3 | 0 | -19 | 10
O=S(=O)(Nc1cccc(-c2ccc3nncn3n2)c1)c1ccccc1F | 16 | 8 | nt | -1 | 0 | 13*
CCCCOc1ccc(C(=O)NCC(=O)N2CC=C(c3ccccc3)CC2)cc1 | -5 | -10 | 4 | 3 | 10 | 1
O=C(O)CCN1C(=O)/C(=C\c2ccncc2)SC1=S | -2 | 19 | -6 | 0 | -14 | 1
Cc1sc2nc(C(C)C)nc(SCC(=O)N3CCN(C(=O)c4ccco4)CC3)c2c1C | 9 | -13 | -12 | 0 | 17 | -5
CC1CCCCC12NC(=O)N(CC(=O)N1CCN(Cc3ccc(C#N)cc3)CC1)C2=O (configuration not stated) | nt | nt | 40 | 1 | 29 | 0
O=C(O)c1ccc(NC(=O)c2cccc(S(=O)(=O)Nc3ccc(C(=O)O)cc3)c2)cc1 | -8 | -8 | 1 | 1 | 15 | -1
COc1ccc(-n2c(NC(=O)c3ccco3)c(C#N)c3nc4ccccc4nc32)cc1 | 26 | 0 | -5 | 3 | 0 | 0
CC(C)CCNC(=O)NC(=O)COC(=O)/C=C/c1cnc2ccccc2n1 | 0 | -6 | -16 | 3 | 15 | 11*
COC(=O)c1cc(NC(=O)c2c(-c3c(Cl)cccc3Cl)noc2C)ccc1N1CCOCC1 | -1 | -9 | 3 | 4 | 20 | 1
SMILES | SKKanGAS inh | CSC inhib | Beta apoptosis | MPTP block | Mdm2 MdmX PPI | NR3A LBD binder
CC(OC(=O)c1ccc(NC(=O)CC#N)cc1)C(=O)Nc1ccc(Oc2ccccc2)cc1 (configuration not stated) | -7 | 8 | -1 | -1 | 18 | nt
Clc1ccc(C2=C3CCCCn4c(-c5ccccc5)c[n+](c43)C2)cc1 | 5 | 15 | -2 | 6 | 38 | 1
N=C1/C(=C/c2ccc(-c3cccc(C(=O)O)c3)o2)C(=O)N=C2SC=C(c3ccccc3)N12 | 79* | 22 | -4 | 3 | -13 | 2
CCC(Oc1ccccc1)C(=O)Nc1ccccc1C(=O)N1CCN(C)CC1 (configuration not stated) | -4 | -19 | -2 | -1 | 31 | 11*
COC(=O)N1C(=O)[C@](CC(C)C)(c2ccccc2)N1C(=O)OC | 0 | 7 | -11 | 2 | nt | -1
COCCOc1ccc(C(F)(F)F)cc1NC(=O)COC(=O)C12CC3CC(CC(O)(C3)C1)C2 | -5 | 16 | -7 | -3 | 22 | 26*
COc1ccccc1CNC(=O)C1CC2Cn3c(nc4cc5ccccc5cc43)C2N1C (configuration not stated) | 8 | -11 | 6 | 0 | -7 | 1
S=C1NC[C@H](Cc2ccccc2)N1CCCCC1CCCCC1 | 16 | 136* | -11 | -1 | -25 | -14
Cc1ccc(S(=O)(=O)N/N=C\c2cn(-c3ccccc3)nc2-c2ccccc2)cc1 | 24 | 14 | -4 | 10 | 21 | 29*
CCOC(=O)c1c[nH]c(=S)n(-c2ccccc2)c1=O | -1 | -18 | 2 | -3 | -23 | 13*
CCOc1cc(C2NN=C(c3ccc(C)cc3)S2)ccc1O (configuration not stated) | nt | 105* | 0 | -1 | nt | -11
O=[N+]([O-])c1ccc2[nH]c(O)c(N=NC(=S)NCC3CCCO3)c2c1 (configuration not stated) | 0 | -2 | 5 | 1 | 38 | 27*
COC(=O)[C@H](Cc1ccccc1)N(Cc1ccccc1)S(=O)(=O)N(Cc1ccccc1)[C@@H](Cc1ccccc1)C(=O)OC | nt | -1 | 119* | 4 | 40 | -10
O=[N+]([O-])c1cccc(N/N=C/c2cccc3ccccc23)c1 | 9 | 43 | 3 | 32 | -14 | 25*
O=C(Nc1cccc(OC(F)(F)F)c1)C1Cc2c(-c3ccc4c(c3)OCO4)ccnc2O1 (configuration not stated) | nt | nt | nt | 2 | nt | nt
O=C(N/N=C/c1ccc(F)c(F)c1)c1cc2c(s1)-c1ccccc1CC2 | 2 | 15 | -4 | 1 | 48 | 27*
Cc1ccccc1N1CCN(Cc2c[nH]c3ccccc23)CC1 | -6 | 30 | 111* | 2 | 9 | 9
CN1C(=O)c2cccc3c(S(=O)(=O)NCc4ccco4)ccc1c23 | 11 | -1 | 6 | 1 | 21 | 3
C=CCN(c1ccccc1C(=O)NCC(=O)O)S(=O)(=O)c1ccccc1C | 3 | -5 | 1 | 1 | 3 | -2
CC(=O)OCC1=C(C(=O)O)N2C(=O)[C@@H](NC(=O)Cc3ccccc3)[C@H]2SC1 | nt | nt | nt | -2 | nt | 1
CC(=Cc1ccccc1)C=C1SC(=S)N(CCCC(=O)Nc2ccc(C(=O)O)cc2)C1=O | nt | nt | nt | -1 | nt | nt
NC(N)=N/N=C/c1cc([N+](=O)[O-])ccc1O | -9 | -3 | -7 | -3 | 5 | 1
CN(C)S(=O)(=O)n1cc(/C=C(\NC(=O)c2ccccc2F)C(=O)N2CCOCC2)c2ccccc21 | 3 | 2 | 7 | 1 | 10 | 0
CC1(C)CC[C@]2(C(=O)O)CC[C@]3(CO)C(=CCC4[C@@]5(C)C[C@H](O)[C@H](O)[C@@](C)(C(=O)O)C5CC[C@]43C)[C@@H]2C1 (some centres not stated) | nt | 3 | -3 | 0 | 4 | 14*
